Source: PubChem
NS1 function inh: qHTS Assay for Inhibitors of Influenza NS1 Protein Function. Potency, µM (titrated, usually from 46.1 µM), without a hit: at the top dose activity, positive = more growth. 0.4% of 270,000 active. AID 2326, 2010; calls by dose curve; also: actives are rising curves; nearly all actives have a fitted effect of over 50% in size
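Growth recovery, yeast-based: influenza A NS1 expressed in S. cerevisiae causes slow growth, and suppressors are detected by OD600. The parent strain without NS1 is used as positive control.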
Cruzain inh Det: qHTS Assay for Promiscuous and Specific Inhibitors of Cruzain (with detergent); Potency, µM, for inactives: max response, negative = inhibition, most hits filed as inhibitors; 0.43% of 200,000 active; Cruzipain (Trypanosoma cruzi), P25779; purified cruzain, Z-FR-AMC fluorescence, 0.01% Triton;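 also: plate controls were neutral wells for no effect and buffer without enzyme for full effect; nearly all actives have a fitted effect of over 40% in size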
Target sequence (P25779 123-467 limits assumed): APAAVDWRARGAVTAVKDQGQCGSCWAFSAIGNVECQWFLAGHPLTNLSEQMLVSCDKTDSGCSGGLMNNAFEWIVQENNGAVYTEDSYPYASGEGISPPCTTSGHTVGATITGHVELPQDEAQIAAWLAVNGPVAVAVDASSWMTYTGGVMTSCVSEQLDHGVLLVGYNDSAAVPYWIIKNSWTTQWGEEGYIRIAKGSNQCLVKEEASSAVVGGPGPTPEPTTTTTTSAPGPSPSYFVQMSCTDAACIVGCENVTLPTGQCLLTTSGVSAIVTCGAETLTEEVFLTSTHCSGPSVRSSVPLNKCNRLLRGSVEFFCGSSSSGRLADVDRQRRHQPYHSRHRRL
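Cruzain (1.5 nM) preincubated 15 min at RT with compound in 100 mM sodium acetate pH 5.5, 5 mM DTT, 0.01% Triton X-100. Reaction started with 2 uM Z-FR-AMC; AMC fluorescence (ex 360/em 450 nm) change over 60 s gave rate.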
Cruzain inh noDet: qHTS Assay for Promiscuous and Specific Inhibitors of Cruzain (without detergent); Cruzipain (Trypanosoma cruzi), P25779; purified cruzain, Z-FR-AMC fluorescence, no detergent; Potency, µM, inactives show max response, negative = inhibition, hits mostly inhibitors; 2.3% of 200,000 active; AID 1476, 2009;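 also: plate controls were enzyme without inhibitor for no effect and buffer without enzyme for full effect; nearly all actives have a fitted effect of over 40% in size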
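Detergent-free condition (0.00005% Triton X-100) in acetate buffer pH 5.5 with DTT. 1.5 nM enzyme and compound were pre-mixed 15 min, then 2 uM Z-FR-AMC substrate added; reaction progress from fluorescence change between first and third reads (60 s).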
* marks the source's active call; other numbers are inactive results; u = inconclusive; x = no result given. The entries come from a sample that favours hits as a whole. Unless noted, calls follow the shape of the dose curve; as a rule, active = well fitted curve in the direction sought with a large enough effect; inconclusive = small, poorly fitted or top-dose-only effect, or another doubt; inactive = no such curve, though single readings can be large; an effect the other way counts as inactive or inconclusive. Potency is read from the fitted curve at half-maximal effect.

SMILES | NS1 function inh | Cruzain inh Det | Cruzain inh noDet
Cc1cccc(C)c1OCc1cc(=O)n2c3c(sc2n1)CCCC3 | x | -7.9% | -13.4%
CCOc1ccc(C(=O)Nc2ccc(NC(=O)c3cccs3)cc2)cc1[N+](=O)[O-] | 5.6% | 3.6% | 7.94µM*
O=c1c2ccccc2nc2n1CCC2 | u | u | 12.6µM*
COCC(=O)N1CCC2(CC1)CN(c1cccc(-c3ccccc3)c1)C2 | x | -1.9% | u
CC(=O)c1cccc(NC(=O)c2noc3c2CSc2ccccc2-3)c1 | x | -1.4% | 14.5%
CC1Cc2ccccc2N1C(=O)CSc1nnc2c(n1)[nH]c1ccccc12 (stereo not given) | -0.2% | -0.5% | 0.6%
Cc1cccc(-c2nnn3c2nc(NCCc2ccc(S(N)(=O)=O)cc2)c2ccccc23)c1 | 17.6% | -1.5% | u
CCOC(=O)CBr | x | 0.6% | 1.0%
CCN(CC)c1ccc(/C=C(\C#N)c2nc(-c3cccs3)c(NC(C)=O)s2)cc1 | u | -3.6% | 15.8µM*
CCCN(CCC)C(=O)SCC | x | 7.2% | -3.3%
O=C(COc1ccc(/C=N/NS(=O)(=O)c2ccccc2)cc1)Nc1cccc(Cl)c1 | -2.1% | -5.4% | -14.3%
Cc1ccc(-n2nnnc2SCC(=O)Nc2nc(-c3ccc(F)cc3)cs2)cc1C | 5.0% | 3.5% | u
O=C(CC1Sc2ccccc2NC1=O)OCC(=O)N1CCc2ccccc21 (stereo not given) | 8.2% | -6.6% | u
CCC(Oc1ccccc1)C(=O)Nc1cc(-c2ccccc2F)nn1-c1ccccc1 (stereo not given) | x | 2.5% | -10.6%
CC(C)(C)c1ccc(C(=O)NC(Cc2c[nH]c3ccccc23)C(=O)OCC(=O)c2ccc(Br)cc2)cc1 (stereo not given) | x | -4.0% | 10µM*
CN(C(=O)Cn1c(=O)n(Cc2ccc(C(=O)NCc3ccc4c(c3)OCO4)cc2)c(=O)c2ccccc21)c1ccccc1 | x | -4.9% | -28.6%
COC(=O)c1c(-c2cccs2)csc1NC(=O)COc1ccccc1 | x | -15.9% | -20.3%
COCCN(CCOC)c1nc(C)nc2c1nc(-c1ccccc1)n2CCCN(C)C | x | -4.8% | -7.6%
O=C(NCCc1ccccc1)c1ccc2nc(-c3ccco3)c(-c3ccco3)nc2c1 | 14.1µM* | 15.8µM* | u
CC(=O)NC(=S)Nc1ccc(-c2nc3ccc(C)cc3s2)cc1 | -3.0% | -0.6% | 6.31µM*
COCCNc1ccnc(-c2ccccc2CN(C)C)n1 | x | 0.3% | -1.1%
O=C(Nc1nc(-c2ccncc2)cs1)C1c2ccccc2Oc2ccccc21 | -15.2% | -9.5% | u
COc1ccc(C(=O)Nc2noc3ccccc23)cc1 | x | -3.9% | -6.9%
CC1(C)Cc2c(C#N)c(N3CCCC3)nc(-c3ccco3)c2CO1 | -59.9% | -4.1% | u
Cc1cc(C)c(OCC(=O)N(Cc2ccco2)Cc2ccco2)c(C)c1 | x | -6.0% | -8.6%
SMILES | NS1 function inh | Cruzain inh Det | Cruzain inh noDet
CC1CCC(NC(=O)c2ccc3c(c2)N(Cc2cccc(F)c2)C(=O)c2ccccc2S3)CC1 (stereo not given) | x | 1.1% | u
COc1ccc(N2CCN(S(=O)(=O)CCNC(=O)c3c(F)cccc3Cl)CC2)cc1 | x | -1.5% | 9.6%
Cc1onc(-c2ccccc2)c1C(=O)NC(=S)Nc1sc2c(c1C#N)CCC(C)C2 (stereo not given) | u | -6.4% | 7.94µM*
COc1ccc(C(=O)CN2C(=O)N(c3ccc(C(C)=O)cc3)S(=O)(=O)c3ccccc32)cc1 | x | -0.5% | u
NC(=O)c1cn(-c2ccccc2)nc1-c1cc2ccccc2oc1=O | 1.1% | -3.2% | -0.8%
CCOc1ccc(CNC(=O)c2cnc3sc(N4CCOCC4)nn3c2=O)cc1OC | x | -5.8% | 30.4%
Cc1cc(C)cc(-n2nnnc2SCC(=O)Nc2nc(-c3ccc(Cl)cc3)cs2)c1 | 0.6% | 4.3% | 6.31µM*
Cc1cccc(CN2C(=O)c3ccccc3Sc3ccc(C(=O)NC4CCCCC4)cc32)c1 | x | 1.0% | 12.6µM*
CCOC(=O)c1ccc(NC2SC(=O)N(Cc3cccc(C(=O)O)c3)C2=O)cc1 (stereo not given) | x | -7.3% | 5.6%
Cc1nc2cncnc2n(C2CC2)c1=O | x | 3.8% | 5.3%
Cc1ccc2nc(-c3ccc(NC(=O)COC(=O)c4ccc([N+](=O)[O-])o4)cc3)sc2c1 | -7.9% | -5.8% | 15.8µM*
O=C(Cc1ccccc1)Nc1nnc(-c2cccs2)s1 | 5.0% | 0.7% | 25.1µM*
COc1cccc(OC)c1C(=O)Nc1ccc2c(c1)Cc1ccccc1-2 | -15.0% | x | x
O=C(Nc1cccnc1Cl)C1c2ccccc2Oc2ccccc21 | 3.8% | 2.6% | 1.0%
CCN(CC)S(=O)(=O)c1ccc(N2CCCCC2)c(NC(=O)/C(C#N)=C/c2ccc(OC)cc2)c1 | 6.9% | -6.7% | 10µM*
